Screening data as filed in PubChem.
PABP FP inh – PABP poly(A) RNA binding inhibitors, primary screen, biochemical, fluorescence polarization, uHTS; Polyadenylate-binding protein 1 (Homo sapiens), P11940; inhibition, % at 35 µM; hit rate 1% among 290,000; AID 2014, 2009;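 note: calls also rest on retests at 20 µM and on dose response follow-up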
eIF4H inh – human eIF4H binding inhibitors, primary screen, translation initiation inhibitor project, biochemical, uHTS, fluorescence polarization | Eukaryotic translation initiation factor 4H (Homo sapiens), Q15056 | eIF4H fluorescence polarization binding assay | inhibition, % at 35 µM | hit rate 0.94% among 290,000 | AID 2012, 2009;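 note: calls also rest on retests at 20 µM and on dose response follow-up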
NRP1-CendR mod – modulators of CendR peptide binding to NRP-1, primary screen, biochemical, fluorescence polarization, uHTS | Neuropilin-1 (Homo sapiens), O14786 | FAM-RPARPAR peptide binding to NRP-1 | inhibition, % at 25 µM | hit rate 0.85% among 360,000 | AID 602438, 2012;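 active = inhibition or corrected inhibition above about 18%, plus a signal ratio from 0.5 to 1.5, limit read from the data, passing the limit was not always enough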
Target sequence (O14786 whole entry, looked up): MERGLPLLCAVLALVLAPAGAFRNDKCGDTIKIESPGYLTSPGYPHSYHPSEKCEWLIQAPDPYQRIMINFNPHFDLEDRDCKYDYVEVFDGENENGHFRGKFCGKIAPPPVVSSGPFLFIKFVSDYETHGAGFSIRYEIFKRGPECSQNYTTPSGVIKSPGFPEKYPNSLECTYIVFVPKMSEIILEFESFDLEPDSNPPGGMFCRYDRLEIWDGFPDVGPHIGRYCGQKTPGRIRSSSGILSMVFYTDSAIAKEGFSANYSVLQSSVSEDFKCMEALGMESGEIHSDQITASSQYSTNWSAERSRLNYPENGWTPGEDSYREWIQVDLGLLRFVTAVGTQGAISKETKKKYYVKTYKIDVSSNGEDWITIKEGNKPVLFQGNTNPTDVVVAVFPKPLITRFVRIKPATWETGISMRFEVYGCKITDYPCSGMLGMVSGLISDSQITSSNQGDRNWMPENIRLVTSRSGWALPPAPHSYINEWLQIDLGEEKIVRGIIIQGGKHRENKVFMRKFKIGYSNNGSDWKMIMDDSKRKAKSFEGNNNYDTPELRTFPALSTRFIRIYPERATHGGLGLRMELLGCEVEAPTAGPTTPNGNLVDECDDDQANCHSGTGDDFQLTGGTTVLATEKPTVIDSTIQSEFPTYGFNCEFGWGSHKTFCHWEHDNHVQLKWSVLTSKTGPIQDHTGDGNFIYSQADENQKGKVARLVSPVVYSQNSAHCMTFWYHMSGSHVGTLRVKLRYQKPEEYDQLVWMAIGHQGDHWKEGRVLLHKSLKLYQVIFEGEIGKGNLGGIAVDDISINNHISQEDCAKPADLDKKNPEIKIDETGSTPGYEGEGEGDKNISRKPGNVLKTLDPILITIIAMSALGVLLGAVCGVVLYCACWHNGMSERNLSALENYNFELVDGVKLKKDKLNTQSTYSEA
MLLE-PAM2 inh – inhibitors of PABP1 MLLE–PAM2 peptide binding, primary screen, biochemical, fluorescence polarization, FITC-PAM2, GST-MLLE; Polyadenylate-binding protein 1 (Homo sapiens), P11940; inhibition, % at 20 µM; hit rate 0.36% among 360,000; AID 588489, 2011; in the data active = inhibition above about 35%, passing the limit was not always enough;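 note: plate controls were DMSO wells with GST-MLLE for no effect and wells lacking GST-MLLE protein for full effect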
Active calls of the source: *; ? = inconclusive; · = not tested or not shown; + = active, no number. An excerpt weighted towards active compounds, which were near 2.1% of everything screened. Unless noted, the rule behind the calls is not given here.

SMILES | PABP FP inh | eIF4H inh | NRP1-CendR mod | MLLE-PAM2 inh
COc1ccc(-c2cc(C(F)(F)F)n3nc(C(=O)N4CCN5CCCC5C4)cc3n2)cc1OC (stereo unspecified) | -4.2 | 2.0 | 12.8 | 16.2
NC(=O)NC(=O)CC1S/C(=N/N=C2\CSC(=O)N2)NC1=O (stereo unspecified) | -5.0 | 11.8 | -14.4 | 43.3*
O=C(NNC(=O)c1ccccc1Br)c1ccc2nc[nH]c2c1 | 68.8* | 83.7* | 16.1 | 0.2
CCc1ccc(C2CC(=O)N(c3cccc(F)c3)C3=C2C(=O)OC3)cc1 (stereo unspecified) | -2.0 | 1.6 | 26.9* | 5.1
CCOC(=O)[C@@H]1[C@H]2COc3cc(OC)ccc3[C@H]2N2C(=O)N(c3cccc(F)c3)C(=O)[C@@]12C | · | · | 25.3* | 9.5
Cc1ccc(S(=O)(=O)/C(C#N)=C/c2c(N3CC(C)OC(C)C3)nc3c(C)cccn3c2=O)cc1 (stereo unspecified) | 52.5* | 46.0* | -15.3 | 1.4
O=C(O)CN1C(=O)/C(=C/c2ccc(SCc3ccccc3)o2)SC1=S | + | 59.6* | -163.3 | -122.8
Cc1ccccc1NC(=O)CCC(=O)N/N=C/c1cccnc1 | 6.6 | -7.1 | 21.6* | -12.1
CCN1CCN(c2nc3c(C)cccn3c(=O)c2/C=C(\C#N)S(=O)(=O)c2ccc(C)cc2)CC1 | 22.1 | 13.2 | -37.0 | -2.6
Cc1cc(C(=O)N2CCC2(C)C(=O)NS(=O)(=O)c2ccc(Cl)cc2)nn1C (stereo unspecified) | · | · | 15.1 | 3.0
CCN(CC)S(=O)(=O)c1cccc(-c2cn3cc(C)ccc3n2)c1 | 3.0 | 56.6* | -0.3 | 1.0
CCCCC(=O)Nc1cc(OC)c(NC(=S)Nc2ccc(OC)cc2)cc1OC | · | · | 1.1 | 14.6
Cc1ccc(C)c(NC(=S)NNC(=O)c2csc(C)c2C)c1 | -4.2 | 11.7 | 5.4 | 18.9
CCOc1ccccc1NC(=O)C1=C(C)NC(=S)NC1c1cccs1 (stereo unspecified) | 50.9* | -1.9 | -6.2 | -120.9
CC(=O)Nc1ccc(S(=O)(=O)NCCC(=O)NCCCc2ccccc2)cc1 | · | · | 22.4* | 1.5
Cc1ccn2c(c1)nc(=O)c1cc(S(=O)(=O)N3CCOCC3)ccc12 | 13.2 | 5.3 | 20.9* | 19.8
Cc1ccc(CCNc2ccc3ccccc3c2)cn1 | · | · | 3.4 | 11.7
Cc1ccc(S(=O)(=O)N2CCN(C(=O)CC(C)n3nc(C)c(Cl)c3C)CC2)cc1C (stereo unspecified) | -4.1 | -2.9 | -14.9 | 12.5
CCOC(=O)c1c(C)oc2cc(Br)c(OC(=O)N3CCOCC3)cc12 | -8.7 | 5.5 | 26.0* | 4.4
Cc1ccc(-c2nnn(CC(=O)N(CC(=O)NC3CCCC3)c3ccc(F)c(Cl)c3)n2)o1 | -9.0 | -15.7 | -1.5 | -1.3
CCCN1CCC(=O)N([C@H](COc2ccccc2)CC(C)C)CC1 | -13.6 | 2.2 | 28.3* | 4.1
COc1ccc(OCC(=O)O/N=C(\N)Cc2ccc(Cl)cc2Cl)cc1 | 6.6 | -2.2 | 45.6* | 1.0
CCOC(=O)C[C@H]1c2cc(F)ccc2S(=O)(=O)N1C1CCCCC1 | · | · | 25.8* | 2.2
O=C(O)CC(c1ccc(F)cc1F)N1Cc2ccccc2C1=O (stereo unspecified) | -7.5 | 0.6 | -0.2 | 4.9
CCN(CC)c1ccc2ccc(=O)oc2c1 | 3.0 | 7.8 | -3.9 | 0.0
SMILES | PABP FP inh | eIF4H inh | NRP1-CendR mod | MLLE-PAM2 inh
CCN(CC(=O)NCc1cccs1)C(=O)c1cccc(S(=O)(=O)N(CC)c2ccccc2)c1 | · | · | 7.4 | -3.6
COc1ccc(C2CC(C(F)(F)F)n3nc(C(=O)O)c(Cl)c3N2)cc1OC (stereo unspecified) | -0.7 | -9.1 | 35.3* | -2.1
O=C(NCCCN1CCOCC1)c1cc(-c2ccc(F)cc2)on1 | 1.7 | 5.1 | -3.9 | -5.2
Cc1ccc(NC(=O)C2C3CCCC2C3c2ccccc2)cc1C (stereo unspecified) | 66.8* | ? | 4.7 | -4.6
COc1ccc2c(-c3ccccc3)cc(SC(C)C(N)=O)nc2c1 (stereo unspecified) | 40.7 | 1.0 | 28.7* | -10.1
C[C@H](O)[C@@H]1C(=O)N2CCc3ccc(-c4ccccc4)cc3[C@@H]2C[C@@H]1N(C)C(=S)Nc1ccc(F)cc1 | · | · | -7.2 | -91.8
CCOCCCn1c(=N)c(S(=O)(=O)c2ccc(C)cc2)cc2c(=O)n3cc(C)ccc3nc21 | 18.8 | ? | -4.2 | 40.4*
COC(=O)C[C@H]1c2cc(C(F)(F)F)ccc2S(=O)(=O)N1Cc1ccccc1 | · | · | 25.3* | 7.1
C[C@@H]1CN([C@@H](C)CO)C(=O)c2cc(-c3ccccc3F)cnc2O[C@H]1CN(C)Cc1cccc(F)c1 | · | · | -3.5 | -4.3
O=C(Nc1cccc(-c2cnc3ccccc3n2)c1)C1CC(=O)N(c2ccccc2)C1 (stereo unspecified) | -9.0 | -1.5 | 7.5 | -3.5
O=C(O)Cc1n[nH]c(=O)c2ccccc12 | 64.9 | 1.1* | 16.2 | 1.6
Cc1ccc(NS(=O)(=O)c2cccc(C(=O)NCC(c3ccc(F)cc3)N3CCOCC3)c2)cc1 (stereo unspecified) | · | · | 3.5 | 1.8
NC(=O)CC[C@H](NC(=O)c1ccc(F)cc1)C(=O)N1CCN(Cc2ccc3c(c2)OCO3)CC1 | · | · | 20.6* | 2.4
CCN1C[C@@H]2[C@@H]3C(=O)N(Cc4ccccc4)C(=O)[C@@H]3[C@](C)(C1=O)N2C(=O)c1ccc(Cl)cc1 | · | · | 4.9 | 5.1
CC(=O)NNc1nc(-c2ccccc2)cs1 | -9.4 | -7.4 | -8.5 | 11.9
Cc1cc(=O)oc2cc(NC(=O)COc3cccc(C(F)(F)F)c3)ccc12 | · | · | 2.1 | -21.0
C[C@@]12C(=O)N(c3ccc(C(F)(F)F)cc3)C(=O)N1[C@@H]1c3ccccc3OC[C@@H]1[C@H]2c1ccccc1 | -5.9 | -3.8 | 27.6* | -8.7
O=C(Nc1ccccc1Cl)c1cccs1 | 5.7 | -0.2 | 25.5* | -5.6
CN(C)C1=C(Cl)C(=O)N(c2ccc(Cl)c(Cl)c2)C1=O | 5.8* | 99.3 | 8.0 | 60.4
CC(OC(=O)c1ccc2c(=O)n3c(nc2c1)CCC3)C(N)=O (stereo unspecified) | 75.2* | 4.5* | 5.1 | -12.8
O=C(NCCN1CCOCC1)c1cc(-c2ccc(F)cc2)on1 | 6.0 | 5.5 | 37.9* | -7.1
CCCC1C(c2ccc(OC)cc2)C(C#N)(C#N)C2(C#N)CC1(N)NC2=O (stereo unspecified) | 42.2* | 58.1 | -2.6 | -0.3
COC(=O)[C@@]1(C)[C@H]2C(=O)N(Cc3ccccc3)C(=O)[C@H]2[C@H]2CN=C(SCc3ccccc3)N21 | · | · | -0.2 | -9.7
Cc1cc(OCC(=O)OCC(=O)NC2CCCCCC2)ccc1Cl | · | · | 3.6 | 9.1
O=C(NC(=S)Nc1ccccc1Cl)c1cncc(C#Cc2ccccc2)c1 | 3.6 | -2.8 | 6.5 | 35.0
SMILES | PABP FP inh | eIF4H inh | NRP1-CendR mod | MLLE-PAM2 inh
COC1=CC(=O)c2c(ccc3ncnc(N)c23)C1=O | · | · | 22.4 | -4.0
COc1ccc(S(=O)(=O)NC(=O)C2(C)CCN2C(=O)C2(c3ccccc3)CC2)cc1 (stereo unspecified) | · | · | -0.1 | 7.7
Cc1cccc(C)c1NC(=S)Nc1ccc(F)cc1 | 2.9 | -2.7 | 1.0 | 43.9*
O=C(CN1CCN(c2cnn(-c3ccccc3)c(=O)c2Cl)CC1)NC1CCS(=O)(=O)C1 (stereo unspecified) | · | · | 9.7 | -34.5
O=C(CSc1ccc(-c2ccncc2)nn1)c1ccccc1 | -4.4 | -7.8 | -15.3 | 37.7*
O=C(O)c1cccc(Cn2c(Cl)c(/C=N/NC(=O)c3cc4ccccc4cc3O)sc2=O)c1 | 81.5* | 102.4* | -168.4 | -118.2
CCOC(=O)c1sc(=S)n(-c2ccccc2Cl)c1SC | 4.8 | -0.8 | -9.0 | 38.5*
O=Cc1c(N2CCN(CCO)CC2)nc2ccccn2c1=O | ? | ? | 9.2 | 47.1*
O=C(O)c1ccc2c(c1)NC(=O)C(N1CCCC1)S2 (stereo unspecified) | 35.3 | 49.3 | -47.3 | 54.8*
CC(C)(C)OC(=O)NCc1ccc(CNC(=O)c2nc[nH]c2C(=O)NCc2ccccc2)cc1 | · | · | 5.2 | 5.0
CCOC(=O)CC(=O)CSc1nc(-c2cccnc2)ccc1C#N | 77.3* | 68.6* | -23.5 | 2.6
